Only some compounds are listed: those with a hit (about 21% of all), similar ones and a draw of the others.
Pf growth 48h = P. falciparum growth inhibition at 48 hours (one generation). P. falciparum luciferase growth in erythrocytes, 48 h. Potency, µM (titrated, usually from 28.7 µM), inactives show at the highest dose activity change, negative = inhibition, hits mostly inhibitors. hit rate 5.9% among 310,000. AID 504832; note: potency is the fitted concentration of half-maximal effect; % is set by controls: 0 for no effect and ±100 for the full control effect
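Growth was read as firefly luciferase luminescence after a 48 h, 37 C, 5% CO2 exposure of compounds to reporter-bearing P. falciparum cultures (0.1% parasitemia, 2% hematocrit final) in Albumax-supplemented RPMI 1640.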
HCV inh = inhibitors of hepatitis C virus infection. Huh7.5.1 HCVcc-Cre infection, luciferase reporter, 44 h. Potency, µM (series often up to 41.8 µM), without a hit: at the top dose activity change, negative = inhibition, actives largely listed as inhibitors. hit rate 3.4% among 340,000. AID 651820; note: potency is the fitted concentration of half-maximal effect; % is set by controls: 0 for no effect and ±100 for the full control effect
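Seed cells (1,000/well) for 4 h; treat with compound and infect with HCVcc-Cre, moi about 0.5. Incubate 44 h, then detect luciferase activity.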
HCMV antiviral = inhibitors of human cytomegalovirus; HFF cells, HCMV-luciferase reporter, 72 h; stronger effect = lower value; activity change, negative = inhibition, % at 57.5 µM; hit rate 4.5% among 410,000; AID 1259415; in the data active = activity change below about -60%; inconclusive = no clear call, values can overlap the other calls; inactive = above about -39%; note: % is set by controls: 0 for no effect and ±100 for the full control effect
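Screen run at 2 compound doses on HFFs infected with reporter HCMV, MOI 1 PFU/cell. Luciferase activity from cell lysates at 72 h post infection gave inhibition relative to buffer-only and Salinomycin wells.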
Pf growth 96h = P. falciparum growth inhibition at 96 hour, primary screen for plastid delayed-death inhibitors | P. falciparum luciferase reporter growth, 96 h | Potency, µM (top dose mostly 28.7 µM), without a hit: at the top dose activity change, negative = inhibition, most hits filed as inhibitors | hit rate 6.9% among 320,000 | AID 504834; note: potency is the fitted concentration of half-maximal effect; % is set by controls: 0 for no effect and ±100 for the full control effect
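Erythrocytes infected with luciferase-expressing P. falciparum were dispensed at 2% hematocrit and 0.05% parasitemia (final), then incubated with compounds 96 hours at 37 C in 5% CO2. Luminescence after detection reagent addition reported growth.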
Shiga toxin inh = Shiga toxin inhibition; AID 2315; inhibition, % at 38.7 µM; Vero cells, Shiga toxin protein synthesis inhibition reporter; hit rate 9.2% among 290,000; in the data active = inhibition mostly above about 28%, no sharp cut-off; inactive = mostly below about 43%; note: 0% is about no effect
Cycloheximide cs = affects cycloheximide protein synthesis inhibition readout, counter-screen | cell reporter, cycloheximide protein synthesis inhibition counterscreen | max response, % | hit rate 12% among 300,000; in the data active = max response mostly above about 13%, no sharp cut-off; inactive = mostly below about 14%; note: read at 38.3 µM for the half of the compounds with a filed dose; 0% is about no effect
* hit, by the source's call; [ ] = dose if it differs, or a comment. Unless noted, calls come from the whole dose curve; as a rule, active = well fitted inhibition curve with a large enough effect; inconclusive = small, poorly fitted or top-dose-only effect, or another doubt; inactive = no such curve, though single readings can be large or run the other way.

Results for COc1ccc(C(=O)CSc2nnc(CNc3ccc(F)cc3)o2)cc1 ?
Pf growth 48h: 6.6%; HCV inh: inconclusive; HCMV antiviral: inconclusive; Pf growth 96h: -29.9%; Shiga toxin inh: 8.5; Cycloheximide cs: -2.3

How did Cn1c2c(c(=O)n(C)c1=O)NC1(N2)C(=O)Nc2ccccc21 (centres undefined) do in these assays?
Pf growth 48h: inconclusive; HCV inh: 0.7%; HCMV antiviral: 33.9; Pf growth 96h: inconclusive; Shiga toxin inh: -6.9; Cycloheximide cs: -1.1

How did COc1ccc(C(=O)N2CCCC(c3cc(C(=O)Nc4ccccc4)no3)C2)cc1 (centres undefined) do in these assays?
HCMV antiviral: -72.5*

Results for O=C(NCC(c1ccco1)N1CCCC1)c1cc2cc(Cl)ccc2o1 (centres undefined) ?
Pf growth 48h: inconclusive; HCV inh: 12.6µM*; HCMV antiviral: -24.8; Pf growth 96h: 9.28µM*

Results for CC(=O)C1=NOC(CNc2ncc(C(F)(F)F)cc2Cl)C1 (centres undefined) ?
Pf growth 48h: 35.7%; HCV inh: 2.9%; HCMV antiviral: -20.2; Pf growth 96h: -4.1%; Shiga toxin inh: 80.6; Cycloheximide cs: 17.2*

How did COc1ccccc1Nc1nnc(SCC2CCCCO2)s1 (centres undefined) do in these assays?
Pf growth 48h: 194.9%; HCV inh: 7.94µM*; HCMV antiviral: 89.7; Pf growth 96h: -60.4%; Shiga toxin inh: 50.6; Cycloheximide cs: 26.1*

Results for CC(C)Sc1ncc(Cl)c(C(=O)Nc2ccc(S(=O)(=O)N3CCCCC3C)cc2)n1 (centres undefined) ?
HCMV antiviral: -6.9

How did O=C(O)c1cccc(CSc2ncn[nH]2)c1 do in these assays?
Pf growth 48h: 46.5%; HCV inh: 21.6%; HCMV antiviral: -31.4; Pf growth 96h: 99.7%; Shiga toxin inh: 24.5; Cycloheximide cs: 7.6*

Results for COc1cc(/C=N/NC(=O)Nc2ccccc2)ccc1OC(C)=O ?
Pf growth 48h: 140.3%; HCV inh: 10.3%; HCMV antiviral: 45.3; Pf growth 96h: 122.6%; Shiga toxin inh: 53.2*; Cycloheximide cs: 39.4*

What do the screens show for `O=C(Nc1ccc(S(=O)(=O)N2CCOCC2)cc1)c1cc(-c2cc(Cl)ccc2O)n[nH]1`?
Pf growth 48h: 0.828µM*; HCV inh: 10µM*; HCMV antiviral: -64.6*; Pf growth 96h: 1.31µM*; Shiga toxin inh: -7.3; Cycloheximide cs: -2.5

What do the screens show for `COc1ccc(/C=C2/CCCC(CN(C)C)C2=O)cc1` (centres undefined)?
HCV inh: inconclusive; HCMV antiviral: 16.1

What do the screens show for `CCOC(=O)c1c(-c2ccccc2)csc1NC(=O)c1nn(CC)cc1Br`?
Pf growth 48h: 13.1µM*; HCV inh: inconclusive; HCMV antiviral: 11.4; Shiga toxin inh: 8.6; Cycloheximide cs: -0.9

How did COc1ccc(-c2cc3nc(C)c(CCC(=O)N4CCN(c5ccc(F)cc5)CC4)c(C)n3n2)c(OC)c1 do in these assays?
HCMV antiviral: 6.5

Results for Cc1ccc(S(=O)(=O)NN2C(=O)/C(=C\c3ccc(Cl)cc3)SC2=S)cc1 ?
Pf growth 48h: 7.5%; HCV inh: -3.4%; HCMV antiviral: -15.1; Pf growth 96h: 8.6%; Shiga toxin inh: -7.8; Cycloheximide cs: -7.5

How did Cc1ccc(C)c(-n2nnnc2SCC(=O)Nc2cccc(-c3nnc4n3CCCCC4)c2)c1 do in these assays?
Pf growth 48h: 9.28µM*; HCV inh: -11.2%; HCMV antiviral: -17.7; Pf growth 96h: inconclusive; Shiga toxin inh: 53.9; Cycloheximide cs: 13.9

Results for O=C(CC1SC(=O)N(c2ccccc2)C1=O)Nc1cccc2ccccc12 (centres undefined) ?
Pf growth 48h: -0.4%; HCV inh: 22.6%; HCMV antiviral: 15.8; Pf growth 96h: 20.1%; Shiga toxin inh: 37.7; Cycloheximide cs: 20.7*

How did Cc1noc(C)c1C(=O)OCC(=O)C12CC3CC(CC(C3)C1)C2 do in these assays?
Pf growth 48h: 7.5%; HCV inh: -2.7%; HCMV antiviral: 0.9; Pf growth 96h: inconclusive; Shiga toxin inh: 4.1; Cycloheximide cs: 10.8

What do the screens show for `CCOC(=O)c1c[nH]c2c(C)cc(C)cc2c1=O`?
Pf growth 48h: 5.22µM*; HCV inh: -25.1%; HCMV antiviral: -22.8; Pf growth 96h: 9.9%; Shiga toxin inh: -6.9; Cycloheximide cs: -1.9

Results for O=C(CNc1ccc(Br)cc1)Nc1ccc(S(=O)(=O)N2CCCCC2)cc1 ?
HCMV antiviral: 22.3

What do the screens show for `CCCC(=O)Nc1nc(CC(=O)OCC)cs1`?
Pf growth 48h: 39.8%; HCV inh: 7.6%; HCMV antiviral: 22.9; Pf growth 96h: 26.4%; Shiga toxin inh: -0.8; Cycloheximide cs: 21.0

How did CC(C)OC(=O)N(C)C[C@@H]1OCc2cnnn2CCCC(=O)N([C@H](C)CO)C[C@H]1C do in these assays?
HCMV antiviral: 4.4

How did NC(=O)c1ccc(-c2ccccc2F)cc1 do in these assays?
Pf growth 48h: 40.4%; HCV inh: 7.0%; HCMV antiviral: 6.8; Pf growth 96h: 66.4%; Shiga toxin inh: 41.2*; Cycloheximide cs: 16.5*

Results for CCC(=O)N1CCC1(C)C(=O)Nc1ccc(OC(F)F)cc1 (centres undefined) ?
HCMV antiviral: -63.3*

How did O=C(CN(Cc1ccccc1F)S(=O)(=O)c1ccc(Cl)cc1)NCC1CCCO1 (centres undefined) do in these assays?
Pf growth 48h: -3.7%; HCV inh: 6.8%; HCMV antiviral: -35.5; Pf growth 96h: 15.5%; Shiga toxin inh: -4.4; Cycloheximide cs: -8.4

How did CCCCn1c(=S)[nH]c2ccc(N3CCOCC3)cc2c1=O do in these assays?
Pf growth 48h: inconclusive; Pf growth 96h: 8.28µM*; Shiga toxin inh: -2.5; Cycloheximide cs: 17.5

What do the screens show for `CCCCC1(CCCC)C(=O)NC(=Nc2cccc(C)c2)NC1=O`?
Pf growth 48h: inconclusive; HCV inh: inconclusive; HCMV antiviral: -61.2*; Pf growth 96h: inconclusive; Shiga toxin inh: 25.3; Cycloheximide cs: 5.1

Results for O=C(Cc1cccs1)NCc1cc(Cl)cc(Cl)c1 ?
HCV inh: 16.5%; HCMV antiviral: 36.1; Pf growth 96h: 6.4%; Shiga toxin inh: 51.6*; Cycloheximide cs: 44.1*
